Measured values reported in PubChem BioAssay (NCI).
This is part of a sample that, as a whole, favours compounds with a hit. Of some 79,000 tested, about 15% had one in any assay. A number with no mark means an inactive call. Active and inactive are the calls of the source. Cut-off read from the data, not from the text of the source: active = growth inhibition above about 70%; inactive = the rest.

Tests used:
[1] = NCI Yeast Anticancer Drug Screen. Data for the rad50 strain (AID 155);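 note: 0% = growth of vehicle-only cultures of the same strain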; details: S. cerevisiae rad50 strain growth inhibition; at 50.0 µM; active compounds read high
How it was run: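 Relative growth inhibition (compound vs vehicle) was measured in yeast with a defined repair-gene alteration.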

[2] = NCI Yeast Anticancer Drug Screen. Data for the mec2-1 strain (AID 157); details: S. cerevisiae mec2-1 strain, at 50.0 µM, active compounds read high
How it was run: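 Readout is yeast growth inhibition, normalised to vehicle-treated controls, in the mec2-1 strain exposed to compound.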

[3] = NCI Yeast Anticancer Drug Screen. Data for the sgs1 mgt1 strain (AID 161);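 note: 0% = growth of cultures given vehicle only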; details: S. cerevisiae sgs1 mgt1 strain, at 50.0 µM, active compounds read high
How it was run: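 Growth of a repair-deficient yeast mutant was monitored after compound treatment and expressed as inhibition relative to vehicle-treated cultures.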

[4] = NCI Yeast Anticancer Drug Screen. Data for the cln2 rad14 strain (AID 165);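 note: 0% = growth equal to vehicle treated cultures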; details: S. cerevisiae cln2 rad14 strain, at 50.0 µM, active compounds read high
How it was run: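 Relative to vehicle controls, growth inhibition of compound-treated cln2 rad14 yeast was recorded.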

[5] = NCI Yeast Anticancer Drug Screen. Data for the bub3 strain (AID 167); details: S. cerevisiae bub3 mutant strain, at 50.0 µM, active compounds read high
How it was run: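 Screening used yeast with an engineered genetic alteration affecting cell cycle control. Compound-exposed cultures were compared with vehicle cultures, and reduced growth was taken as inhibition.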

[6] = NCI Yeast Anticancer Drug Screen. Data for the mlh1 rad18 strain (AID 175); details: S. cerevisiae mlh1 rad18 strain growth inhibition; at 50.0 µM; active compounds read high
How it was run: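 Test agents were incubated with a yeast strain of defined genotype (DNA damage repair defect). Inhibition of growth was derived by comparison with vehicle-exposed cultures.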

Row | Compound | growth inhibition [1] | growth inhibition [2] | growth inhibition [3] | growth inhibition [4] | growth inhibition [5] | growth inhibition [6]
1 | CC(C)CCc1ccccc1O | -14.7% | -21.1% | -28.6% | -19.9% | 0.1% | -14.5%
2 | CCC(=O)SCC[N+](C)(C)C | 16.1% | -30.8% | 0.2% | 8.8% | 27.6% | 4.55%
3 | c1ccc(C2OC3C4COC(O4)C3O2)cc1 (configuration not stated) | -24.7% | -19.9% | -15.4% | -19.1% | -1.75% | -9.7%
4 | C=CC12CCCCC1C(NC)Cc1ccc(OC)c(O)c12 (configuration not stated) | 4.25% | -1.65% | 6.9% | 1.8% | 4.9% | -6.9%
5 | CC(=O)Nc1cc([N+](=O)[O-])c2[nH]c(=O)c3ccccc3c2c1 | -7.7% | -6.7% | -12.4% | -9.45% | -3.2% | -0.15%
6 | [N-]=[N+]=Nc1ccc2[nH]c3ccccc3c(=O)c2c1 | 17.9% | -1.05% | 16.9% | -23.4% | -16.9% | 36.7%
7 | CC(=O)Nc1ccc[n+](CC(=O)c2ccc(F)cc2)c1 | -8.95% | 0.85% | 4.35% | -42.6% | -5.45% | 8.65%
8 | O=C(OCC1OC(C2N(c3ccccc3)CCN2c2ccccc2)C(OC(=O)c2ccccc2)C1OC(=O)c1ccccc1)c1ccccc1 (configuration not stated) | 0.85% | 6.5% | -26.4% | -7.45% | -11.9% | 9.7%
9 | O=C(CC(=O)c1ccccc1)Cc1ccccc1.O=C(CC(=O)c1ccccc1)Cc1ccccc1.[Cu] | 60% | 22.6% | 55.6% | 12.7% | 12.2% | 41.2%
10 | C/C(CC(=O)N1CCCCC1)=N\NC(N)=S | -6.95% | -9.45% | -18.9% | -10.5% | 2.2% | -18.2%
11 | COc1cc(/C=C(\C#N)c2ccccc2)cc(OC)c1 | 43.8% | -13.5% | -9.6% | -9.8% | 17.4% | -28.9%
12 | CC(C)(C#N)OC(=O)Nc1cccc(Cl)c1 | 5.55% | -5.6% | 3.75% | -35.1% | -30.6% | -26.8%
13 | Cc1ccccc1OCC1COCN(C(C)(C)C)CO1 (configuration not stated) | -13.5% | -2.2% | 4.95% | 7.8% | -20.9% | 19.6%
14 | O=Cc1ccc(O)c(C(=O)O)c1 | 8.6% | 5.8% | 15.3% | 21.1% | 21.1% | 2%
15 | COC(=O)C(C(C)C(C)[N+](=O)[O-])=P(c1ccccc1)(c1ccccc1)c1ccccc1 (configuration not stated) | 41.7% | 3.4% | 29.5% | 11.2% | -4.95% | 10.8%
16 | O=C(/C=C/c1ccccc1)SCc1ccccc1 | -2.9% | 14% | 11.2% | -2.1% | -4.75% | 2.35%
17 | COc1ccc2c(c1)CCc1nc(N)nc(N)c1-2 | -3.9% | 4.1% | -14.2% | -40.5% | -16.1% | 11.8%
18 | CC1(O)CCCCCCC1 | 0.85% | -3.6% | 26.6% | 0.7% | 7.9% | 7.8%
19 | O=[N+]([O-])c1ccc(N/N=C\C2CC=C3c4ccccc4CCC3C2/C=N\Nc2ccc([N+](=O)[O-])cc2[N+](=O)[O-])c([N+](=O)[O-])c1 (configuration not stated) | 0.75% | 3.1% | -15.1% | -9.7% | -3.3% | -5.85%

Row | Compound | growth inhibition [1] | growth inhibition [2] | growth inhibition [3] | growth inhibition [4] | growth inhibition [5] | growth inhibition [6]
20 | NC(=O)C1CCCNC1 (configuration not stated) | -6.6% | -6.65% | -10.4% | -13.6% | 15.6% | 6.85%
21 | CCOC(=O)OCCCc1ccccc1 | -8.95% | -2.95% | -8.8% | -15.4% | -7.55% | -6.8%
22 | c1ccc(SCN(CSc2ccccc2)c2ccccc2)cc1 | -1.35% | 26.9% | 13.8% | 66.8% | 22.1% | 14.8%
23 | O=C(Nc1ccc(O)cc1)c1ccccc1O | 31.6% | -20.4% | 14.3% | -5.95% | 15.4% | 1.25%
24 | Oc1ccc(Cl)cc1CC(=S)N1CCOCC1 | 11.1% | 1.3% | 0.45% | -10.4% | 3.4% | -3.9%
25 | O=C1C(N=Nc2ccc(S(=O)(=O)Nc3ccccn3)cc2)C(=O)N(c2ccccc2)C(=S)N1c1ccccc1 | 8.8% | 6.1% | 8.25% | 18.3% | -1.25% | 23.6%
26 | Cc1ccc(Nc2c3ccccc3nc3ccccc23)cc1 | 97.9% (active) | 88.5% (active) | 93.8% (active) | 91.1% (active) | 88.2% (active) | 97.1% (active)
27 | CN(C)Cc1ccccc1COC(=O)c1ccc(Cl)cc1 | 12.8% | 11.5% | 15.1% | 9.75% | 17.4% | 20.9%
28 | COc1cc(Cc2nccc3cc(OC)c(OC)cc23)c(N=NN(C)C)cc1OC | -14.2% | -7.6% | -4.9% | 5.45% | -10.4% | 8.35%
29 | COc1ccc(C(Cc2ccccc2)Nc2ccccc2)cc1 (configuration not stated) | 4.1% | -6.7% | 28.6% | -17% | -0.95% | -1.2%
30 | CCCCCCCCCCCCCCCCSS(=O)(=O)O | 8.5% | 15.7% | 15.8% | -1.15% | 0.15% | 4.9%
31 | BrCCCOc1ccccc1 | -23.7% | -32.8% | -5.65% | -2.9% | -2.4% | 0.7%
32 | CCc1c2c(nc3ccc(O)cc13)-c1cc3c(c(=O)n1C2)COC(=O)[C@]3(O)CC | 33.2% | -5.5% | -5.9% | 10.6% | 7.5% | -7.25%
33 | OCCCOc1ccc2ccccc2c1 | 21.4% | 10.2% | 28.4% | 3.95% | -7.25% | 9.85%
34 | COCCCNC(=S)N/N=C/c1ccccc1O | -2.4% | -31.1% | 16.6% | 12.2% | 11.2% | 4%
35 | CSc1nc(NC(=O)O)c(N(C(C)=O)C(=O)O)c(=O)n1C | -15.3% | 0.6% | 4.55% | 19.7% | -9.35% | -13.5%
36 | CCc1ccc(O)c(CN2CCN(Cc3cc(CC)ccc3O)CC2)c1 | -2.85% | -15.7% | 20.5% | -18.4% | -4.8% | 17.1%
37 | Nc1ccc2c(c1)Cc1c-2cc(Cl)c(N)c1Cl | 8.85% | -0.65% | -18.8% | 6.5% | 13.8% | 6.2%
